Laboratory results: PubChem BioAssay AID624483 (NMMLSC, 2012)
The whole screen tested about 360,000 compounds, of which about 11,000 (3.1%) were called active. Inconclusive results (about 2%) are left out. The entries come from a sample that favours actives as a whole. Unmarked numbers belong to inactive results. No stated cut-off is given here; in the data, active means fluorescence intensity above about 16000; inconclusive means no clear call, values can overlap the other calls; inactive means below that.

Assay: counter-screen for toxin protease inhibitors: compound fluorescence, primary screen, artefact control for toxin protease inhibitor project, biochemical, multiplex microsphere, HTS (AID 624483)
Conditions: compound autofluorescence counterscreen, microsphere flow cytometry; hits give high values

Compound	fluorescence intensity
COc1ccc2ccccc2c1CNCc1ccccn1	22000 (active)
C=C(Br)Cn1c(CCCC)nc2ccccc21	3410
C=CCn1c(SCn2nnc3ccccc3c2=O)nnc1-c1ccc(Cl)cc1	15200
CN(C)c1nc(N)nc(CSc2nnnn2-c2cccc3ccccc23)n1	16800 (active)
Cc1cc(C)n2c(Nc3c(C)cccc3C)c(CCc3ccccc3)nc2n1	5430
COc1ccc(-n2c(SCC(=O)OC(C)C)nnc2-c2ccccn2)cc1	23500 (active)
C/C(=N/NC(=O)c1ccn(C)n1)c1ccncc1	4250
CCc1cc(Br)ccc1NC(=O)C1CCCO1 (stereo not given)	10900
CCCCCn1nnnc1-c1nc2cc3ccccc3cc2[nH]c1=O	5190
CCc1nc2ccc(C(=O)Nc3cccc(OC)c3)cn2c1N(CCC(C)C)CCN(C)C	3940
CCOC(=O)C1(S(=O)(=O)c2ccc(Cl)cc2)CCN(Cc2ccccc2)CC1	22200 (active)
Cc1ccc(S(=O)(=O)N2CCC(C)CC2)cc1C(=O)NCc1ccccn1	5690
CC(C)NC(=O)C1(C)CCCCN1Cc1cccc(C(F)(F)F)c1 (stereo not given)	3020
O=C(/C=C/NCc1ccc(F)cc1)c1ccccc1	2490
CC(Oc1ccc(Cl)cc1Cl)C(=O)/C=C/N(C)C (stereo not given)	18300 (active)
O=C(CSc1nnc(-c2ccncc2)n1C1CCCCC1)Nc1ccccc1	20700 (active)
CS(=O)(=O)/C(C#N)=C/c1cccn1S(=O)(=O)c1ccc([N+](=O)[O-])cc1	5100
O=C1C(C=NCC2CCCO2)=C(O)c2ccccc21 (stereo not given)	21000 (active)
CC(C)COP(=O)(c1ccc(N(C)C)cc1)C(Nc1ccccc1)c1cccnc1 (stereo not given)	2300
CCCCc1c(O)nc2n(c1=O)CCS2	22100 (active)
CCOc1ccc(C)cc1S(=O)(=O)NC1CCCCCC1	5960
Cc1c(Br)cc(C(=O)N2CCCCCC2)c(C)c1C	4200
COc1ccc(OC)c(CNC(=O)C2CCCN(c3nc4ccccc4o3)C2)c1 (stereo not given)	15800

Compound	fluorescence intensity
OC[C@@H]1CN(Cc2cccs2)C[C@H](n2cnc3c(NC4CCCC4)ncnc32)O1	4050
Cn1c(SCc2ccc(F)cc2)nnc1-c1ccncc1	4260
CC(C)C(OC(=O)c1cccs1)C(=O)NC1CCCCC1 (stereo not given)	9640
CS(=O)(=O)N1CCCCC1c1cc(C(=O)NCc2ccccc2)no1 (stereo not given)	2870
COC(=O)c1ccc2nc(-c3ccccc3)c(Cc3ccc(OC)cc3C)n2c1	7120
COc1ccc(-n2nnnc2SCc2nc(N)nc(N3CCOCC3)n2)cc1	2520
CCS(=O)(=O)C1=NSC2=NC(=O)/C(=C\c3ccc(OS(=O)(=O)c4ccccc4)cc3)C(=N)N21	4230
C[C@@H]1CC2=C(C(=O)OC(C)(C)O2)[C@@H](C2CC2)O1	5730
COc1ccc(C(=O)NNC(=O)c2cnccn2)cc1[N+](=O)[O-]	16500 (active)
Cc1ccc2nc(-c3ccc(SCC(=O)Nc4cc(C)on4)nc3)[nH]c2c1	2760
Cc1noc(C)c1COc1ccc2ccc(=O)oc2c1	3400
O=C(Nc1ccc2c(c1)CCC2)c1ccc(Br)s1	4300
Cc1ccc(S(=O)(=O)N(CC(O)CN2CCCCC2)c2cccc([N+](=O)[O-])c2)cc1 (stereo not given)	3000
O=C(O)CSc1nnc(-c2ccc3c(c2)OCO3)n1-c1ccccc1	2040
CCOC(=O)C1(C)NC(c2ccco2)C2C(=O)N(c3ccccc3)C(=O)C21 (stereo not given)	4000
COCCNCCOCCOc1cccc(OC)c1	2470
CCN(C(=O)COc1cccnc1[N+](=O)[O-])C1CCS(=O)(=O)C1 (stereo not given)	2480
CCCCOc1ccc(C(=O)NCc2ccncc2)cc1	20300 (active)
CCc1ccc(Nc2n[n+](-c3ccccc3)c(-c3cccc(Cl)c3Cl)s2)cc1	4300
Cc1cc(S(=O)(=O)NCC(C)C)ccc1OCC(=O)NC1CC1	5980
Cc1cc(C)n2nc(C(=O)N3CCN(Cc4ccc5c(c4)OCO5)CC3)nc2n1	4210
CC1(C(=O)Nc2cccc(Oc3ccccc3)c2)CCN1Cc1ccccc1Cl (stereo not given)	2960
